Compound activity as filed in PubChem BioAssay.
Rows were chosen to be rich in hits. Some 3.7% of all compounds tested hit in one or more screens of this group.
GPR32 ag = activates human resolvin D1 receptor GPR32; O75388; CHO-K1 GPR32 beta-arrestin PathHunter luminescence, 90 min; zero percent set by DMSO-only wells; activation, % at 76.9 µM; hit rate 2.5% among 48,000;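 active means activation of at least 60% and not above a set upper limit, about 1 call in 100 departs from these limits; inconclusive means activation of 40% to 60%, or above that upper limit; inactive means activation under 40%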; further: 0% is about no effect
Target sequence (O75388 whole entry, looked up): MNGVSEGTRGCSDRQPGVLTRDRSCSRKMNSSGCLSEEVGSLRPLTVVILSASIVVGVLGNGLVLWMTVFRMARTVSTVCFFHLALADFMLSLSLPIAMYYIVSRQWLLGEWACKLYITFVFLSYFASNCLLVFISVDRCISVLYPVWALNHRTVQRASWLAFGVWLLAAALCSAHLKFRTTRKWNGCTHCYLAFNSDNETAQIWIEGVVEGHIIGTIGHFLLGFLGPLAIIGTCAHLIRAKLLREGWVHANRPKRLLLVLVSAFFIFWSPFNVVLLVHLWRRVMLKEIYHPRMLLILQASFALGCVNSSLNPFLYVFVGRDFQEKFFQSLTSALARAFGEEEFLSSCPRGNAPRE
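Luminescent readout of beta-Gal complementation quantifies ligand-induced beta-arrestin association with GPR32 in CHO-K1 cells; 90 min compound incubation at 37 °C, detection 1 h at room temperature.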
HTT-AS act = activators of huntingtin-antisense promoter activity; HEK293 HTT-AS promoter firefly luciferase reporter, 24 h; response scale: percent change from vehicle, -100% = no light; Potency, µM (top dose mostly 57.5 µM), inactives show at the highest dose activity change, positive = activation, actives largely listed as activators; hit rate 0.24% among 48,000; AID 1508624; further: potency means the concentration at half of the fitted maximal effect; nearly all actives have a fitted effect of over 55% in size
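HEK293 cells carrying firefly luciferase reporters were seeded at 2,500 per well in Opti-MEM and cultured for 24 h. They were then treated with compounds at up to 57.5 uM final for 24 h at 37 degrees C before Dual-Glo luminescence readout.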
HTT prom inh = HTT promoter inhibition | Potency, µM (highest dose often 57.5 µM), for inactives: at the top dose activity change, negative = inhibition, actives largely listed as inhibitors | HEK293 HTT promoter firefly luciferase reporter, 24 h | hit rate 0.93% among 48,000; further: potency means the concentration at half of the fitted maximal effect; nearly all actives have a fitted effect of over 50% in size
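Firefly luciferase signal from promoter-reporter HEK293 cells was scaled between vehicle (0%) and zero RLU (-100%). Compounds were tested at final concentrations of up to 57.5 uM over 24 h at 37 degrees C. PTC124 at 50 uM final served as control inhibitor.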
Numbers without * were called inactive; ? = inconclusive; . = no result given; ! = not active in a repeat; [ ] = remark or other dose. Unless noted, the call rests on the fitted dose curve; in most records, active means well fitted curve in the direction sought with a large enough effect; inconclusive means small, poorly fitted or top-dose-only effect, or another doubt; inactive means no such curve, though single readings can be large; an effect the other way counts as inactive or inconclusive.

SMILES	GPR32 ag	HTT-AS act	HTT prom inh
CCOc1ccccc1NC(=O)c1ccc2c(Cl)c3c(nc2c1)CCC3	26.0	?	28.6%
O=C(Nc1ccc(F)cc1)c1ccc(Cn2nc(N3CCN(c4ccccc4)CC3)ccc2=O)o1	-2.0	-42.0%	14.1µM*
CC(=O)N1CCCc2cc(S(=O)(=O)N3CCCC(C(=O)N4CCN(c5ccccc5)CC4)C3)ccc21 (stereo unspecified)	16.5	-24.3%	11.2µM*
CCS(=O)(=O)N1CCc2cc(C(=O)N3CCN(c4cccc(C(F)(F)F)c4)CC3)ccc21	64.7*	-28.7%	?
c1ccc2c(Oc3nc(Nc4ccc(N5CCOCC5)cc4)c4ncn(C5CCCCC5)c4n3)cccc2c1	.	-10.2%	0.1%
Cc1ccc(NC(=O)Cn2c(=O)ccc3cc(S(=O)(=O)N4CCC(C)CC4)ccc32)cc1C	70.0*	-37.3%	?
CCCCNc1c(C(=O)OCC)c(C)nc2c1cnn2CC	75.5*!	-30.5%	-16.2%
CC(=O)Nc1nonc1-c1nnc(SCc2ccc(F)cc2)n1C	-5.5	-9.0%	-17.4%
Cc1nn(-c2ccccc2)c2c1N(CCCC(=O)NCc1ccccc1)C(=O)CS2	-18.4	-17.6%	?
CCOCC(=O)Nc1ccc(-c2cn3c(C)csc3n2)cc1	6.6	-80.2%	1.26µM*
CO[C@@H](C(=O)N1Cc2[nH]nc(NC(=O)c3ccc(N4CCN(C)CC4)cc3)c2C1)c1ccccc1	.	-28.5%	-14.6%
COc1ccc(CCNC(=O)C2CCCN(c3nc4c(C)cc(C)cc4s3)C2)cc1OC (stereo unspecified)	-6.7	?	-10.9%
Cn1c(=O)oc2cc(S(=O)(=O)NC(Cc3ccccc3)C(=O)NCc3ccccc3Cl)ccc21 (stereo unspecified)	-17.1	9.2%	-4.2%
O=C(N/N=C/c1ccccc1O)c1ccncc1	95.9*	-16.0%	-24.5%
CC(=O)c1ccc(NC(=O)CCc2c(C)nc3cc(-c4ccc(Cl)cc4)nn3c2C)cc1	24.0	-80.0%	0.282µM*
Cc1[nH]c2ccccc2c1CCNCc1ccc(C=CC(=O)NO)cc1	.	?	265.9%
COc1cc(/C=C/C(=O)O[C@H]2CC[C@]34C[C@]35CC[C@]3(C)[C@@H]([C@H](C)CCC=C(C)C)CC[C@@]3(C)[C@@H]5CC[C@H]4C2(C)C)ccc1O	27.9	-3.6%	0.0%
CCC(=C(c1ccc(O)cc1)c1ccc(OCCNC)cc1)c1ccccc1	.	-28.1%	?
COc1cc(NC(=O)CN(c2cc(C)cc(C)c2)S(=O)(=O)c2c(C)[nH]c(=O)[nH]c2=O)cc(OC)c1	11.5	-16.0%	-22.4%[11.5 µM]
CN[C@@H](C)C(=O)N[C@H]1CCCC[C@H]2CC[C@@H](C(=O)N[C@@H](c3ccccc3)c3cn(CCCCc4ccc(CCCCn5cc([C@@H](NC(=O)[C@@H]6CC[C@@H]7CCCC[C@H](NC(=O)[C@H](C)NC)C(=O)N76)c6ccccc6)nn5)cc4)nn3)N2C1=O	.	-2.2%	7.7%
Cc1cc(C)c(NC(=O)Cn2c(=O)oc3cc(S(=O)(=O)N4CCCCCC4)ccc32)c(C)c1	9.4	-42.5%	10µM*
COc1ccc(CN(C(=O)c2cc3ccccc3oc2=O)C2CCS(=O)(=O)C2)cc1 (stereo unspecified)	-10.9	?	8.4%
Cc1ccc(NC(=O)c2nc(-c3ccncc3)no2)c(Cl)c1	5.1	?	67.3%
Cc1cc(Cl)ccc1OCC(=O)N1CCC(c2nc3ccccc3s2)CC1	?	-24.1%	?
Cc1ccc(C)c(Nc2cc(C(=O)NCCCN(C)C3CCCCC3)c3ccccc3n2)c1	-8.5	-21.4%	?
SMILES	GPR32 ag	HTT-AS act	HTT prom inh
COc1ccc(C2C(=O)N(C3CCCCCC3)CC(=O)N2CCC2=CCCCC2)cc1 (stereo unspecified)	-35.6	.	.
CCOC(=O)C1CCCN(S(=O)(=O)c2cc(-c3onc(C)c3C)ccc2OC)C1 (stereo unspecified)	-8.2	-30.0%	?
Clc1cc(Cl)cc(CNc2ncncc2-c2ccc3c(c2)OCO3)c1	.	-32.3%	-33.1%
COc1ccc(-c2noc(N3CCC(C(=O)Nc4cccc(C)c4C)CC3)n2)cc1	-13.8	-59.0%	2.82µM*
O=C(c1ccc(C(=O)N2CCC(N3CCCC3)CC2)c(Nc2ccccc2)c1)N1CCC(N2CCCC2)CC1	.	-1.6%	5.7%
O=C(CN1CCN(Cc2ccccc2Cl)C1=O)NCCc1ccc(Cl)cc1	71.1*	-11.0%	-17.5%
Cc1nn(Cc2noc(C(=O)NCc3cccc(F)c3)n2)c(C)c1Br	73.1*	-13.2%	-9.5%
CNC(=O)c1c(-c2ccc(F)cc2)oc2cc(N(CCO)S(C)(=O)=O)c(C3CC3)cc12	.	-36.6%	-7.1%
CCOC(=O)c1cccc(NC(=O)c2ccc3c(c2)nnn3CC)c1	61.4*	-2.6%	-18.2%
Fc1ccc(N2CCN(c3ncnc4onc(-c5ccc(Cl)cc5)c34)CC2)cc1	13.0	-25.4%	?
CCOc1ccc(-c2cc(CCCC(=O)NCCc3ccc(OC)c(OC)c3)no2)cc1	19.6	-81.0%	?
COc1ccc(Cn2c(C(=O)O)c(CNCCc3ccco3)c3ccc(C)cc32)cc1	103.9*	-23.6%	-17.2%
COc1c(C)c2c(c(O)c1CC=C(C)CCC(=O)O)C(=O)OC2	.	-29.1%	-22.8%
Cn1c(NCc2ccccc2F)nc2ccccc21	13.9	5.01µM*	70.3%
CCc1ccc(C(=O)CSc2nc(-c3ccccc3)nc3c2CCCC3)cc1	-7.8	0.1%	-8.3%
CCc1ccc(Sc2cc(C(=O)NCCCN3CCC(C)CC3)c3ccccc3n2)cc1	89.4*	-18.8%	-25.0%
CCCN(CCC)S(=O)(=O)c1ccc(C(=O)Nc2cccc(-c3nc4ccccc4[nH]3)c2)cc1	-13.0	-47.9%	?
CCOc1ccc(NC(=O)c2nc(S(=O)(=O)Cc3ccccc3F)ncc2Cl)cc1	-25.3	-96.1%	?
CC(C)OCc1cc(CN2CCN(c3ccccc3)CC2)c(O)c2ncccc12	-7.6	-43.2%	12.6µM*
Clc1cccc(-n2ncc3c(N4CCN(Cc5ccccc5)CC4)ncnc32)c1	-0.7	-2.6%	-9.6%
CCOC(=O)N[C@@H]1CC[C@@H]2[C@@H](C1)C[C@H]1C(=O)O[C@H](C)[C@H]1[C@@H]2C=Cc1ccc(-c2cccc(F)c2)cn1	.	-24.6%	?
CC(=O)N1CCc2cc(CNS(=O)(=O)c3ccc(C(C)(C)C)cc3)ccc21	-3.8	-34.0%	-39.7%
Nc1nonc1-c1nc2ccccc2n1Cc1c(Cl)cccc1Cl	21.2	-23.1%	?
CN(C)C(=O)CNC(=O)Cc1ccccc1	5.9	-19.9%	-1.9%
C/C(=N/NC(=O)c1ccncc1)C(=O)O	-36.6	-0.1%	3.5%
CCOc1ccc(CNS(=O)(=O)c2ccc(-c3coc(C)n3)cc2)cc1	-11.5	-27.3%	?
CCOc1ccc(Sc2cc(C(=O)NC(C)CC)c3ccccc3n2)cc1 (stereo unspecified)	3.6	-23.2%	-14.4%
NC(=O)c1cccc2[nH]c(-c3ccc([C@H]4CCCN4)cc3F)nc12	.	?	6.8%
COc1ccc(NC(=O)C2CCCN(S(=O)(=O)c3cccs3)C2)cc1 (stereo unspecified)	7.8	-16.9%	-18.7%
